# Data taken from PubChem BioAssay AID651610 (Broad Institute, 2012).
# The campaign covered roughly 360,000 compounds. About 3,900 (1.1%) were called active.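 How the source made its calls: active means mean replicate inhibition score of at least 50 and every replicate individually at or above 50; inconclusive means only one of the two criteria met; inactive means mean below 50 and not all replicates reaching 50.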 Only a selection was taken, and actives are over-represented in it overall.
# Experiment: blockers of JRFL envelope-mediated fusion – HeLa-JRFL effector, CEM21 target cells, luciferase, primary screen (AID 651610);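 further: 0% = plate neutral controls and 100% = maraviroc near 300 nM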
# Settings: HeLa-JRFL Env/CEM21 cell fusion, stronger effect = higher value; at 16.7 µM unless noted
row,SMILES,inhibition
1,O=C(CSc1ncnc2scc(-c3ccccc3)c12)NCc1ccc2c(c1)OCO2,22.4% [at 12.3 µM] (inactive)
2,O=S1(=O)c2c(cccc2N2CCCCC2)O[C@H](COCc2ccccc2)CN1C1CC1,102% [at 12.3 µM] (active)
3,COc1ccc(CCNC(=O)CS(=O)(=O)Cc2nc(-c3ccc(C)cc3)oc2C)cc1OC,9.54% [at 12.3 µM] (inactive)
4,CC1(C(=O)NCc2ccc3c(c2)OCO3)CCN1C(=O)Cc1cccc2ccccc12 (stereo not drawn),-2.06% [at 12.3 µM] (inactive)
5,COc1ccc(NC(=O)N(C)C[C@@H]2Oc3ccc(NC(=O)CCN4CCOCC4)cc3C(=O)N([C@@H](C)CO)C[C@H]2C)cc1,-19.9% (inactive)
6,Cc1ccc(S(=O)(=O)N(C)C[C@@H]2Oc3ncc(-c4cc5ccccc5o4)cc3C(=O)N([C@H](C)CO)C[C@@H]2C)cc1,73% (active)
7,CO[C@H]1CN(C)C(=O)c2cc(NC(=O)C3CC3)ccc2OC[C@@H](C)N(CCc2ccccc2)C[C@H]1C,-0.128% (inactive)
8,Cc1ccccc1-n1cc(CNC(=O)C2CCC(=O)N(C3CC3)C2)cn1 (stereo not drawn),5.76% [at 12.3 µM] (inactive)
9,COc1cccc(CNc2nc(NCc3ccccc3OC)nc3ccsc23)c1,72.3% [at 12.3 µM] (active)
10,COc1ccc(-n2c(C)cc(C(=O)COC(=O)c3cc(OC)c(OC)cc3NC(=O)c3cccs3)c2C)cc1,-7.79% [at 12.3 µM] (inactive)
11,CCOC(=O)C1CCN(C(=O)COC(=O)C2CCN(S(=O)(=O)c3ccc4c(c3)OCCO4)CC2)CC1,29.3% [at 12.3 µM] (inactive)
12,NC(=O)c1sc2nc3c(c(-c4ccccc4)c2c1N)CCC3,103% [at 12.3 µM] (active)
13,Cc1noc(C)c1C(=O)NCC1COc2ccccc2O1 (stereo not drawn),-5.41% [at 12.3 µM] (inactive)
14,Cc1ccc(C(c2nnnn2CS(=O)(=O)c2ccc(C)cc2)N2CCC(C)CC2)cc1 (stereo not drawn),53.3% [at 12.3 µM] (inactive)
15,Cn1c(SCc2ccc(F)cc2)nnc1-c1ccncc1,8.23% [at 12.3 µM] (inactive)
16,Cc1ccc(NS(=O)(=O)c2ccc(C(C)(C)C)cc2)cn1,3.22% [at 12.3 µM] (inactive)
17,Cc1ccc(OCC(=O)N2CCN(C(=O)c3cccnc3)CC2)cc1,-3.51% [at 12.3 µM] (inactive)
18,COc1ccc2c3c([nH]c2c1)[C@@H](CO)N(C(C)=O)CC31CN(C(=O)Nc2ccc(F)cc2)C1,31% (inactive)
19,C[C@H]1CN([C@@H](C)CO)C(=O)c2cccc(NS(=O)(=O)c3ccc(Cl)cc3)c2O[C@H]1CN(C)S(=O)(=O)c1ccc(Cl)cc1,-26.5% (inactive)
20,Cc1ccc(-c2csc(NC(=O)C3=COCCO3)n2)cc1C,55.4% [at 12.3 µM] (active)
21,O=C1C=C(c2ccnc3cc(Cl)ccc23)C[C@@H](c2ccc3c(c2)OCO3)C1,65.8% [at 12.3 µM] (active)

row,SMILES,inhibition
1,COc1cccc(NC(=O)N[C@@H]2CC[C@H](CC(=O)NCc3ccccn3)O[C@H]2CO)c1,-38% (inactive)
2,CC1(C)OC(=O)C2=C(CC(CCc3ccccc3)OC2c2ccc(Cl)cc2)O1 (stereo not drawn),-17.2% [at 12.3 µM] (inactive)
3,COc1ccccc1CNC(=O)C[C@H]1C[C@@H]2c3cc(NC(=O)c4ccc5c(c4)OCO5)ccc3O[C@@H]2[C@H](CO)O1,4.06% (inactive)
4,CSc1ccc(CN2CCC2(C)C(=O)NCc2ccccc2Br)cc1 (stereo not drawn),26.2% [at 12.3 µM] (inactive)
5,C[C@@H]1CN([C@H](C)CO)C(=O)c2cc(NC(=O)Nc3ccc4c(c3)OCO4)ccc2O[C@H]1CN(C)C(=O)Nc1ccccc1,7.58% (inactive)
6,C[C@@H]1CN([C@H](C)CO)C(=O)c2cc(C#CC3(O)CCCC3)cnc2O[C@H]1CN(C)C(=O)C1CCC1,1.03% (inactive)
7,C[C@H]1CCCCO[C@@H](CN(C)Cc2ccc(C(F)(F)F)cc2)[C@@H](C)CN([C@@H](C)CO)C(=O)c2cc(NC(=O)Nc3ccccc3)ccc2O1,86.8% (active)
8,CCN1C(=O)[C@H]2[C@@H](c3ccc(C(F)(F)F)cc3)N[C@]3(CCCN(Cc4ccc(Br)cc4)C3=O)[C@H]2C1=O,-31.5% [at 12.3 µM] (inactive)
9,CC(C)c1cc(C(=O)NC2CCCCCC2)c2ccccc2n1,30.2% [at 12.3 µM] (inactive)
10,CC(C)C[C@@H](COCc1ccc(Cl)cc1)N1CCN(C(=O)c2ccc(Cl)cc2Cl)CCC1=O,-24.6% [at 12.3 µM] (inactive)
11,Cc1ccc(S(=O)(=O)NCC[C@@H]2CC[C@H](NC(=O)c3ccccn3)[C@H](CO)O2)cc1,-12.9% (inactive)
12,O=C(CN1C(=O)c2ccccc2S1(=O)=O)N1CCc2ccccc21,63.8% [at 12.3 µM] (active)
13,CO[C@@H]1CN(C)C(=O)c2cc(NS(=O)(=O)c3ccc(C)cc3)ccc2OC[C@H](C)N(C(=O)NC(C)C)C[C@@H]1C,64.3% (active)
14,CCCCNc1nc2c(c(=O)n(C)c(=O)n2C)n1Cc1cccc(OC)c1,88.5% [at 12.3 µM] (active)
15,O=C(N[C@H]1CC[C@@H](CCNC(=O)C2CCC2)O[C@@H]1CO)c1ccncc1,7.35% (inactive)
16,Cc1ccccc1-n1cc(CNC(=O)CC2C(=O)NCCN2C/C=C/c2ccccc2)cn1 (stereo not drawn),58% [at 12.3 µM] (active)
17,Cc1noc(C)c1NC(=O)Nc1ccc2c(c1)C(=O)N([C@H](C)CO)C[C@@H](C)[C@H](CN(C)S(=O)(=O)c1ccc(Cl)cc1)OCCCC[C@H](C)O2,-20.3% (inactive)
18,C[C@@H]1CCCCO[C@H](CN(C)C)[C@H](C)CN([C@@H](C)CO)C(=O)c2cc(NS(=O)(=O)c3ccccc3)ccc2O1,19.2% (inactive)
19,CCC(CC)c1nnc(NC(=O)C2=COCCO2)s1,-12% [at 12.3 µM] (inactive)
20,Cc1cc(C)c2cc(CN(Cc3nnnn3Cc3ccc(F)cc3)C3CCCC3)c(=O)[nH]c2c1,84.5% [at 12.3 µM] (active)
21,CC(C)NC(=O)N(C)C[C@@H]1OCCCC[C@@H](C)Oc2ccc(NC(=O)NC3CCCCC3)cc2C(=O)N([C@@H](C)CO)C[C@@H]1C,-9.6% (inactive)

row,SMILES,inhibition
1,CN1CCN(C(=O)C[C@@H]2C[C@H]3c4cc(NC(=O)NC5CCCC5)ccc4O[C@H]3[C@H](CO)O2)CC1,-16.8% (inactive)
2,COc1ccc(S(=O)(=O)Nc2ccc3c(c2)C(=O)N([C@@H](C)CO)C[C@H](C)[C@@H](CN(C)C(=O)NC(C)C)OCCCC[C@H](C)O3)cc1,1.4% (inactive)
3,C[C@H](CO)N1C[C@H](C)[C@H](CN(C)S(=O)(=O)c2cn(C)cn2)Oc2ccc(NS(=O)(=O)c3ccccc3)cc2C1=O,2.2% (inactive)
4,N#C[C@@H]1[C@@H](c2ccc(-c3ccccc3F)cc2)[C@@H](CO)N1C(=O)C1CC1,-18.6% (inactive)
5,C[C@H](CO)N1C[C@H](C)[C@@H](CN(C)S(=O)(=O)c2cccs2)OCCCC[C@H](C)Oc2ccc(NS(=O)(=O)c3ccccc3)cc2C1=O,-0.163% (inactive)
6,COC(=O)[C@]12C[C@H](CC(=O)NCc3ccc(C)o3)C(=O)N(CCC3=CCCCC3)C1=C[C@H](C(C)(C)C)O[C@@H]2C,70.3% [at 12.3 µM] (active)
7,CO[C@@H]1CN(C)C(=O)c2cc(NC(=O)C3CCOCC3)ccc2OC[C@H](C)N(C)C[C@H]1C,0.584% (inactive)
8,C[C@@H]1CN([C@@H](C)CO)C(=O)c2cccc(NC(=O)C3CCOCC3)c2O[C@H]1CN(C)C(=O)NC1CCCCC1,10.1% (inactive)
9,O=C(C[C@@H]1C=C[C@H](NC(=O)Nc2ccc(C(F)(F)F)cc2)[C@H](CO)O1)NCc1cccc(F)c1,9.04% (inactive)
10,Cc1ccc(S(=O)(=O)Nc2ccc3c(c2)C(=O)N([C@@H](C)CO)C[C@@H](C)[C@@H](CN(C)Cc2ccc(C(F)(F)F)cc2)OCCCC[C@@H](C)O3)cc1,79.2% (active)
11,Cc1ccccc1-c1cnc2c(c1)C(=O)N([C@H](C)CO)C[C@H](C)[C@@H](CN(C)C(=O)c1ccccc1)O2,-8.15% (inactive)
12,C[C@H]1CN([C@@H](C)CO)S(=O)(=O)c2ccc(C#CC3CCCC3)cc2O[C@@H]1CN(C)C(=O)c1cccc(F)c1,33.9% (inactive)
13,COc1ccc(-c2nn(C)c(=O)c3ccccc23)cc1CNC(=O)C1CCCCC1,23.3% [at 12.3 µM] (inactive)
14,CN(C)C(=O)C[C@H]1C=C[C@@H](NC(=O)C2CCC2)[C@@H](CO)O1,24.4% (inactive)
15,C[C@@H]1CN([C@@H](C)CO)S(=O)(=O)c2ccc(-c3cccnc3)cc2O[C@H]1CN(C)CC1CCOCC1,-3.87% (inactive)
16,CCn1c(SCc2cc(=O)n3ccsc3n2)nc2ccccc21,9.35% [at 12.3 µM] (inactive)
17,C[C@@H]1CN([C@H](C)CO)C(=O)c2cc(N(C)C)ccc2O[C@@H]1CN(C)S(=O)(=O)c1cn(C)cn1,4.03% (inactive)
18,CCCC(=O)Nc1ccc(C(=O)N/N=C/c2ccc[nH]2)cc1,66.2% [at 12.3 µM] (active)
19,O=C(NNC(=O)c1ccc(-c2ccccc2)cc1)Nc1ccccc1,17% [at 12.3 µM] (inactive)
20,CCOC(=O)C1=C(CN2CCc3ccccc32)NC(=O)NC1c1cc(C)ccc1C (stereo not drawn),-13.6% [at 12.3 µM] (inactive)
21,Cc1cccc(Nc2nc(NCCO)nc(N3CCCC3)n2)c1,-14.8% [at 12.3 µM] (inactive)
